Assay outcomes (PubChem)
The full list was thinned out, with hits kept by preference.
Pf Dd2 growth – Plasmodium falciparum Dd2 growth inhibition; P. falciparum Dd2 growth, SYBR Green, 72 h; Potency, µM (titrated, usually from 28.9 µM), for inactives: at the highest dose activity, negative = inhibition, actives largely listed as inhibitors; 4.3% of 120,000 active; active = well fitted inhibition curve with a large enough effect;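 also: plate controls were DMSO vehicle for no effect and reference drug for full effect; nearly all actives have a fitted effect of over 65% in size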
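Readout: SYBR Green fluorescence, 485 nm excitation, 535 nm emission, after ~16 h lysis at 37C. Before that, Dd2-infected red cells (2.5% hematocrit) grew 72 h with compound, 29 uM top final concentration.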
Numbers without * were called inactive; i = inactive; [ ] = dose if it differs, or a comment. Potency is read from the fitted curve at half-maximal effect.

SMILES | Pf Dd2 growth
COc1ccc(NC(=O)C2CCN(c3cc(C(F)(F)F)ncn3)CC2)cc1OC | 11µM*
COc1ccccc1NC(=O)c1c(NC(=O)Cc2ccccc2)sc2c1CCC(C(C)(C)C)C2 (stereo not given) | 33%
COc1ccc(-c2n[nH]c3c2CC(=O)N(Cc2ccccn2)C3)cc1F | -16%[44.1 µM]
CCOc1ccc(NC(=O)NC(C)c2c(-n3cccc3)sc(C)c2C)cc1 (stereo not given) | -23%
CCNC(=O)N1Cc2[nH]cnc2C[C@H]1c1nc(-c2ccc(F)c(Cl)c2)no1 | i
COc1cc(NC(=O)NC(C)c2c(-n3cccc3)sc3c2CCCC3)cc(OC)c1OC (stereo not given) | -17%
Cc1cccc(CN2CCCCCNC(=O)[C@@H]3CCC[C@@H]32)c1 | -27%
O=C(NC1CC1)c1ccccc1OC1CN(Cc2ccc(F)cc2F)C1 | -20%
Cc1ccc(-c2nc(-c3nnn4c3COC(c3ccccc3Cl)C4)no2)s1 (stereo not given) | i
Cc1noc(C)c1-c1cc(-c2cccc(N[S+](C)(=O)[O-])c2)cn2cncc12 | i
O=C(Nc1cccc(C(F)(F)F)c1)N[C@H]1CO[C@H]2[C@@H]1OC[C@H]2O | i
CCOCCn1c(=O)[nH]c2cc(C(=O)NCCN3CCCC3=O)ccc21 | 1%
COc1ccc(-n2c(C)nnc2SCc2nc(-c3ccc(OC)c(OC)c3)no2)cc1 | -3%
Cc1ncc2n1C(=O)N(C1CCN(C(=O)NC3CCCC3)CC1)C2 | 20%[44.1 µM]
O=C1NCCOCCCN(C(=O)COc2ccccc2)[C@H]2CCCC[C@@H]12 | -18%
CCC(=O)N1CCc2cc(Br)cc(S(=O)(=O)NCCc3ccccc3)c21 | -24%
Cc1ccc(S(=O)(=O)Cc2noc([C@@H]3C[C@@H](O)CN3CC3CCCCC3)n2)cc1 | i
O=C(c1ccc(F)cc1)N1CCc2nc(C3CC3)nc(-c3ccc(O)cc3)c2CC1 | i
O=C(c1ccncc1)N1CCC(Oc2ccccc2-c2nc(-c3ccccc3)no2)C1 (stereo not given) | -12%
Cc1ccc(C(=O)N2CCC3(CN[S+](=O)([O-])c4ccccc4N3)C2)cc1 (stereo not given) | 23%
Cc1cnc(C2CC2)n1CCNS(=O)(=O)c1ccccc1F | -17%
Cc1ccc(C)c(CCNC(=O)[C@H]2CNC[C@H](C(=O)N3CCOCC3)C2)c1 | -4%
O=C(OCc1ccccc1)N1CCC(Oc2cnc3c(ccn3-c3cncnc3)c2)CC1 | i
CC(=O)c1ccc(NC(=O)NC[C@H]2C[C@@H]3CCN2C[C@@H]3CN2CCN(c3ncccn3)CC2)cc1 | i
COc1ccc(CN2CCCC3(Cc4ccccc4CNC3=O)C2)c(OC)n1 (stereo not given) | 5µM*
SMILES | Pf Dd2 growth
CCCCNC(=O)Cc1csc2nc(C)c(-c3cc(C)n(-c4cccc(Cl)c4)n3)c(=O)n12 | 7.9µM*
COc1ccc(NC(=O)Cn2cccc2-c2nc(-c3ccccc3)no2)cc1 | 3.2µM*
COc1ccc(-c2nc(C(=O)NC3CC3)n3ccccc23)cc1 | 11µM*
CC(C)C(=O)N1CCC(N2C(=O)C3(CCCC3)C2c2ccccc2)CC1 (stereo not given) | -6%
COc1ccc(-c2noc(-c3ccc(N4CCCOCC4)nc3)n2)cc1 | i
Nc1c(C(=O)Nc2ccc(Cl)c(C(F)(F)F)c2)sc2nc3c(cc12)N1CCC3CC1 | 2.8µM*
CCc1noc(-c2cccn3c(CNC(=O)c4ccc(F)cc4)nnc23)n1 | -20%
COCCNc1ncnc2onc(-c3ccc(F)cc3)c12 | -11%
Cc1cc(S(=O)(=O)N2CCCC(Cn3c(C)nc4cccnc43)C2)ccc1Cl (stereo not given) | -28%
Cc1c(Cl)cccc1NC(=O)Cn1cccc1-c1nc(-c2ccc(F)cc2)no1 | 87%
O[C@H]1CCCC[C@@H]1NC1CCN(c2nc3ccc(Cl)cc3s2)CC1 | 4µM*
CC(C)C(=O)Nc1ccc(C2(C(=O)N3CCN(c4ccccc4)CC3)CCCCC2)cc1 | 7.9µM*
Cc1cc(C)cc(NC(=O)N2CCCC2c2nncn2C2CCCC2)c1 (stereo not given) | -8%
O=C(N[C@@H]1CCOC[C@H]1OCCO)c1cccc(-c2ccco2)c1 | -3%
CCCCN(CCCC)C1=C(C(=O)c2ccccc2)N(CC)S(=O)(=O)c2ccccc21 | -9%
Cc1nc2n(c1C(=O)Nc1cc(-c3ccc(F)cc3)[nH]n1)CCC(Nc1ccc(F)cc1)C2 (stereo not given) | 8.9µM*
Cc1cnc(CC2CCN(C(=O)c3cccnc3)C2)n1C(C)C (stereo not given) | -14%
COc1cc(Cl)c(C)cc1NC(=O)c1sc2nc(C)cc(C)c2c1N | 4%
CC(C)CN(CC1CN(C(=O)NCc2ccccc2)CCO1)C(=O)c1ccc2c(c1)OCO2 (stereo not given) | -4%
Cc1cccc(-n2ncc3c2CCCC3NC(=O)CN2CCNC(=O)C2)c1C (stereo not given) | -4%
Cc1nc(N2CCC(C(=O)NC3CCCCCC3)CC2)cc(C(F)(F)F)n1 | i
CCc1nc2c(NS(=O)(=O)c3cccnc3)cccn2n1 | -8%
Cc1ccsc1CN(Cc1ccc(CN(C)S(C)(=O)=O)o1)CC(C)C | 8.9µM*
Cc1cc(C)n(-c2nc3ccccc3nc2Nc2ccc(Cl)cc2Cl)n1 | 43%
COCCC(=O)N1C[C@H]2OC(=O)N(CCc3ccc(OC)cc3)[C@H]2C1 | -9%
SMILES | Pf Dd2 growth
COCCCNc1ccc2nnc(-c3ccc(F)cn3)n2n1 | -1%[44.1 µM]
Cc1cccc(C(=O)Nc2ccc(-c3nnc4n3CCCC4)cc2)c1 | -10%
CCCCc1ccc(C(=O)Nc2ccc3nc(N4CCN(CC)CC4)cc(C)c3c2)cc1 | 4.5µM*
O=C(Nc1ccc2c(N3CCCC3)ncnc2c1)c1ccccc1Br | 13µM*
CCOC(=O)C1CCN(C(=O)C2COC3(CCCCC3)N2C(=O)c2cc(F)cc(F)c2)CC1 (stereo not given) | i
COc1ccccc1NC(=O)c1sc2nc(C)c(C(=O)Nc3ccc(C)cc3C)c(-c3ccc(C)o3)c2c1N | 11µM*
Cn1cc(CN2C[C@@H]3OCC(=O)N[C@@H]3C2)c2ccccc21 | i
Cc1ncc2c(c1CNC(=O)c1cccc(-c3ncc[nH]3)c1)CCNC2 | -2%
CCN1CCC(CCNC(=O)C2CCCN(Cc3ccncc3)CCC(=O)NCC2)CC1 (stereo not given) | 29%
COc1ccc(C2C=C(c3ccc(Br)cc3)Nc3nnnn32)c(OC)c1 (stereo not given) | -30%
COc1ccc(N2CCC(N)C2=O)cc1 (stereo not given) | -11%
CN1C(=O)c2ccccc2Sc2ccc(NC(=O)NCc3ccc(Cl)cc3)cc21 | -27%
Cc1ccccc1-c1nc(C2CC(=O)N(c3ccc(F)c(Cl)c3)C2)no1 (stereo not given) | 67%
Cc1sc2ccn(CC(C)C)c(=O)c2c1C(=O)N1CCC(C)CC1 | -12%
Cc1ncsc1CN(Cc1ccccc1)C(=O)c1cn(CCC2CCCCC2)nn1 | -19%
CCOC(=O)C1CCN(C(=O)c2ccc3c(c2)sc2nc(-c4ccc(OC)cc4)cn23)CC1 | i
